Mot1-301 SUMO – yeast Mot1-301 growth rescue at high temperature, primary screen, SUMOylation pathway inhibitor project, S. cerevisiae, ATP luminescence, 38.5C | S. cerevisiae Mot1-301 growth rescue; percent above DMSO median, 100 means doubled | 320,000 compounds, 1% hits | growth rescue, % at 18.8 µM;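 active means every valid replicate shows activation above 250% relative to neutral control wells; inactive means the rest, any valid replicate at or below 250%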
FAS TE block – FAS thioesterase domain inhibitors, primary screen, biochemical, fluorescence intensity, uHTS | Fatty acid synthase (Homo sapiens), P49327 | recombinant FAS-TE, OMFH fluorogenic substrate, fluorescence endpoint | inhibition, % at 15 µM | 360,000 compounds, 0.67% hits;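 active means compounds whose normalised, plate-corrected inhibition of enzyme fluorescence in the single-dose primary screen is 50% or more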
NadD block – inhibitors of S. aureus NadD, primary screen, biochemical, colorimetric, uHTS. Nicotinate-nucleotide adenylyltransferase NadD (Staphylococcus aureus N315). purified NadD enzyme, colorimetric absorbance read-out. inhibition, % at 20 µM. 360,000 compounds, 0.78% hits. AID 602399, 2012; in the data active means inhibition above about 26%
Calb FLC – C. albicans growth inhibition with fluconazole, primary screen, CaCi-2 strain, Alamar Blue fluorescence. growth inhibition, % (no concentration beside the values). C. albicans CaCi-2 (fluconazole-resistant clinical isolate) + fluconazole, 48 h. 300,000 compounds, 0.57% hits;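 active means growth inhibition above about 58% in most replicates, limit read from the data, passing the limit was not always enough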;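 further: all wells also contain fluconazole at 8 µg/ml as a sub-toxic cotreatment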
ATG4B inh – ATG4B protease inhibitors, primary screen, biochemical, fluorescence, uHTS. Cysteine protease ATG4B (Homo sapiens), Q9Y4P1. ATG4B cleavage of LC3-PLA2, NBD-HPC fluorescence, 1 h. inhibition, % at 8.33 µM. 340,000 compounds, 0.51% hits; in the data active means inhibition above about 40%
Target sequence (Q9Y4P1 whole entry, looked up): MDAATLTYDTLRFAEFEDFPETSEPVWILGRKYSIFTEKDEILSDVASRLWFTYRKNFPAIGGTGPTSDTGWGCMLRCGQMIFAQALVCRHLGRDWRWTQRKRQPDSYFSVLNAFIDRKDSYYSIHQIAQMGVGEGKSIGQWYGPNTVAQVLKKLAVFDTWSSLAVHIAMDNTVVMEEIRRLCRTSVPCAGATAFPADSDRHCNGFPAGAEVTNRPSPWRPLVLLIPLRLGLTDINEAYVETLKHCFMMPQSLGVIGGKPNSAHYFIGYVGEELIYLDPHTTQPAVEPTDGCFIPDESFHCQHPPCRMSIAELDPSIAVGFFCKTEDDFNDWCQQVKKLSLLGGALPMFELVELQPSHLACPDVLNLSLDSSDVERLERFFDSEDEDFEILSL
Mot1 SUMO dose – growth restoration of Mot1-301 yeast on galactose, dose response, SUMO pathway inhibitor project, whole organism, S. cerevisiae, ATP luminescence, cherry-picked samples | shares compounds with Mot1-301 SUMO | S. cerevisiae Mot1-301 galactose growth, 24 h; -100 = growth of slx-deleted rescue strain | growth activity, percent, % at 42 µM | 2,300 tested, under 10 active | AID 493004, 2010;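 active means Signal drops as the depositor expects, and the fitted half-maximal dose is no more than ten times the top valid tested dose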;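 further: more negative values mean stronger growth rescue toward the control strain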
Large screens that a line does not name were inactive (follow-up assays come after a bar, where shown). Rows were chosen to be rich in hits. Some 3.1% of all compounds tested hit in one or more screens of this group.

CCOC(=O)c1cnc2c(C)c(Cl)ccc2c1N1CCOCC1	Mot1-301 SUMO 828 | Mot1 SUMO dose inactive
COc1ccc([N+](=O)[O-])cc1/C=N/NC(=O)Cc1ccccc1	none
CCN1CCN(S(=O)(=O)c2ccc(Cl)c(C(=O)N(C)Cc3ccc(Cl)cc3Cl)c2)CC1	none
O=C(Cn1cnc2ccccc2c1=O)NCCC(=O)Nc1ccc(F)cc1	none
COc1ccc(N(CC(=O)NCc2ccc(C)cc2)S(=O)(=O)c2c(C)nn(C)c2C)cc1	Mot1-301 SUMO 584.8 | Mot1 SUMO dose inactive
CCCOc1ccc(N2C(=O)CC(S/C(N)=N/N=C(\C)c3cccs3)C2=O)cc1 (configuration not stated)	none
CCN(CC)CCNC(=O)CCn1c(=S)[nH]c2cc3c(cc2c1=O)OCO3	Mot1-301 SUMO active | Mot1 SUMO dose inactive
CCCNC(=O)CNC(=O)c1ccc(C#N)cc1	none (no result: Mot1-301 SUMO, Calb FLC)
COc1ccc(CCNC(=O)c2ccc3c(c2)N(Cc2ccc(F)cc2)CCS3)c(OC)c1	none
Nc1cc(Cl)ccc1C(=O)OCC(=O)N1CCCCCC1	none (no result: Calb FLC)
COC(=O)NNC(=O)COc1cc(C)ccc1C	none
C/C(=N\N=C(/N)SC1CC(=O)N(c2cccc(Cl)c2)C1=O)c1cccs1 (configuration not stated)	Mot1-301 SUMO 374 | Mot1 SUMO dose inactive
CC(C)c1ccc(C2C(C(=O)c3ccco3)=C(O)C(=O)N2CCN2CCOCC2)cc1 (configuration not stated)	Mot1-301 SUMO active | Mot1 SUMO dose inactive
COc1ccc(/C=N/NC(=O)c2nnn(-c3nonc3N)c2-c2cccs2)cc1OC	Mot1-301 SUMO 399 | Mot1 SUMO dose inactive
COc1ccc2[nH]c(=O)c(CN(C(=O)c3ccccn3)c3ccccc3)cc2c1	Mot1-301 SUMO active | Mot1 SUMO dose inactive
COc1cc(C(=O)NCC(c2ccco2)N2CCOCC2)cc(OC)c1OC (configuration not stated)	none (no result: Mot1-301 SUMO)
O=C(CCSc1ccccc1)Nc1ncccn1	Mot1-301 SUMO 731 | Mot1 SUMO dose inactive
CC(=O)Oc1ccc(N(C(C)=O)S(=O)(=O)c2ccc(C)c([N+](=O)[O-])c2)cc1	none
Cc1cc2nc(CCl)cc(=O)n2[nH]1	Mot1-301 SUMO active | Mot1 SUMO dose inactive
COc1ccc(-c2nnn(CC(=O)NCc3ccc4c(c3)OCO4)n2)cc1OC	none
Cc1ccc(C(=O)NC(NC(=O)c2ccc(C)cc2)C(Cl)Cl)cc1	Mot1-301 SUMO 378 | Mot1 SUMO dose inactive
CC[C@@]12C(=O)N(c3ccc(C)cc3)C(=O)N1[C@H](c1ccc(Br)cc1)[C@@H]1C(=O)N(C(C)(C)C)C(=O)[C@@H]12	none
Cc1cc(N2CCN(C)CC2)nc2ccc(NC(=S)N3CCC4(CC3)OCCO4)cc12	Mot1-301 SUMO active | Mot1 SUMO dose inactive
COc1ccccc1C(=O)NNC(=O)c1ccc(C)cc1	none
CCOC(=O)N1CCC(Nc2nc3ccccc3n3nnnc23)CC1	Mot1-301 SUMO 889 | Mot1 SUMO dose inactive
CCOC(=O)N1CCN(C(=O)CNC(=O)c2nn(-c3ccc(OC)c(OC)c3)c(=O)c3ccccc23)CC1	Mot1-301 SUMO 497 | Mot1 SUMO dose inactive
CC(=O)Nc1ccc(Nc2nc(-c3cc4ccccc4oc3=O)cs2)cc1	none
Cc1ccc(S(=O)(=O)N2CCCC2C(=O)NCCc2ccccc2)cc1 (configuration not stated)	Mot1-301 SUMO 471 | Mot1 SUMO dose inactive
COC(=O)c1ccc(NC(=O)CCN2CCN(c3ccccc3)CC2)cc1	Mot1-301 SUMO 519.5 | Mot1 SUMO dose inactive
COCCN1C=C2C(=O)C(C)(OC(=O)CCC(=O)OC)C(=O)C(Br)=C2C=C1c1ccc(OC)cc1 (configuration not stated)	none
COc1ccc2oc(C(=O)OC(C)C(=O)NC3(C#N)CCCCC3)c(C)c2c1 (configuration not stated)	none
COC(=O)[C@]12CCCCC=C1N(Cc1ccc(Cl)cc1Cl)C(=O)[C@H](CC(=O)N1CCN(C(=O)C3CC3)CC1)C2	none (no result: Mot1-301 SUMO, Calb FLC, ATG4B inh)
CCOC(=O)N1CCN(c2nnnn2-c2ccccc2)CC1	Mot1-301 SUMO 366.2 | Mot1 SUMO dose inactive
Cc1ccc(S(=O)(=O)N2CCc3cc4c(cc3C2C)OCCCO4)cc1 (configuration not stated)	none
Cc1c(C2(O)CCCCC2)[nH]c2ccc(C#N)cc12	Mot1-301 SUMO 369.9 (no result: Calb FLC) | Mot1 SUMO dose inactive
O=C(Nc1ccc(Cl)c(Cl)c1)Nc1nccs1	none
O=C(Nc1ccc(-c2csc(Nc3ccccc3)n2)cc1)c1cccc(C(F)(F)F)c1	none
Cc1ccc(-n2ncc3c(SCC(=O)Nc4cc(C)on4)ncnc32)c(C)c1	none
CC(=O)/C(N)=N/Nc1cccc(Cl)c1	Mot1-301 SUMO 437 | Mot1 SUMO dose inactive
O=C(COC(=O)CCNS(=O)(=O)c1ccccc1)NC(=O)c1ccccc1	none
O=C(O)c1ccc(Cl)c(NCc2cccs2)c1	Mot1-301 SUMO 560.0 | Mot1 SUMO dose inactive
Cc1nn(-c2ccc(F)cc2)c(Cl)c1/C=N/NC(=O)c1cccs1	none
CC1CC1C(=O)OCC(=O)Nc1ccc(S(=O)(=O)N2CCOCC2)cc1 (configuration not stated)	none (no result: Calb FLC)
O=C(CN1C(=O)c2ccccc2C1=O)Nc1ccccc1	none
CCN1CCN(c2cc(C)c3cc(NC(=S)N4CCC5(CC4)OCCO5)ccc3n2)CC1	none
CCN(C(=O)COC(=O)COc1ccc(Cl)c(C)c1)C1CCS(=O)(=O)C1 (configuration not stated)	none (no result: Calb FLC)
CC(NC(=O)/C(=C/c1ccc2c(c1)OCO2)NC(=O)c1cccc([N+](=O)[O-])c1)C(=O)O (configuration not stated)	Calb FLC inconclusive
O=C1OC(Cc2ccccn2)C(O)=C1C1=NCCCN1 (configuration not stated)	Mot1-301 SUMO 375 | Mot1 SUMO dose inactive
CCN(CCn1cccn1)C(=O)C1CCC(=O)N(CCc2cccc(F)c2)C1 (configuration not stated)	Mot1-301 SUMO 689 | Mot1 SUMO dose inactive
COc1ccc(-n2nc(C(=O)NCC(=O)N3CCCC3)c3ccccc3c2=O)c(OC)c1	Mot1-301 SUMO active | Mot1 SUMO dose inactive
O=C(COC(=O)c1ccc2c(c1)C(=O)N(c1cccc3ncccc13)C2=O)c1ccc(Cl)cc1	none
COc1ccccc1NC(=O)Nc1ccc(Cl)c(S(=O)(=O)Nc2ccccc2OC)c1	Mot1-301 SUMO 390 | Mot1 SUMO dose inactive
O=C(Nc1ccc2c(c1)CCCN2C(=O)c1cccs1)c1cccc(F)c1	Mot1-301 SUMO 566 | Mot1 SUMO dose inactive
COC/C=C/C1=CC2=CC(=O)C(C)(OC(=O)c3cnc4ccccc4n3)C(=O)C2=CN1CCOC (configuration not stated)	Mot1-301 SUMO 519 | Mot1 SUMO dose inactive
O=C(OCc1ccccc1)c1cccc(-c2nnn(Cc3ccccc3)n2)c1	Mot1-301 SUMO 391 | Mot1 SUMO dose inactive

Assay outcomes: PubChem BioAssay, several laboratories
